Bioassay records from PubChem BioAssay.
Only some compounds are listed: those with a hit (about 12% of all), similar ones and a draw of the others.
JMJD2A Tudor inh: qHTS Assay for Inhibitors of JMJD2A-Tudor Domain | AlphaScreen JMJD2A-Tudor / H3K4me3 peptide binding | Potency, µM (titrated, usually from 114 µM), actives largely listed as inhibitors | hit rate 4.4% among 390,000 | AID 504339, 2011; note: nearly all actives have a fitted effect of over 50% in size
Sfp inh: qHTS Assay for Inhibitors of Bacillus subtilis Sfp phosphopantetheinyl transferase (PPTase) | 4'-phosphopantetheinyl transferase ffp (Bacillus subtilis), Q9F4F7 | Biochemical Sfp PPTase activity, qHTS | Potency, µM, usual class: inhibitors | hit rate 3.5% among 310,000;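 note: the enzyme is Sfp with the accession as filed and its product quenches rhodamine fluorescence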
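After 15 min at room temperature with compound, 15 nM Sfp received 5 uM rhodamine-CoA plus 12.5 uM BHQ-2-ybbR (50 mM Hepes pH 7.6, 10 mM MgCl2). Rate came from the fluorescence difference over 30 min, ex 525/em 598 nm.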
G9a block: qHTS Assay for Inhibitors of Histone Lysine Methyltransferase G9a; Histone-lysine N-methyltransferase EHMT2 (Homo sapiens), Q96KQ7; G9a H3K9 monomethylation, AlphaScreen, 2 h; Potency, µM (highest dose often 102 µM), hits mostly inhibitors; hit rate 8.8% among 350,000; note: nearly all actives have a fitted effect of over 75% in size
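Using a bead-based AlphaScreen, monomethylated H3K9 product from 2 h room-temperature reactions (G9a 20 nM, peptide 500 nM, SAM 20 uM) was detected with 0.5 ug/mL rabbit anti-H3K9me1 antibody.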
HP1b chromo inh: HTS for Inhibitors of HP1-beta Chromodomain Interactions with Methylated Histone Tails; AlphaScreen HP1-beta / biotin-H3K9me3 peptide binding; Potency, µM (doses to about 114 µM), usual class: inhibitors; AID 540317, 2011; hit rate 0.56% among 390,000; note: nearly all actives have a fitted effect of over 70% in size
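AlphaScreen: HP1-beta (50 nM) preformed 30 min with biotin-H3(1-18)K9me3 peptide (50 nM) in PBS pH 7.4, 0.01% Tween-20. Compound added for 30 min at RT, then streptavidin donor/nickel chelate acceptor beads (10 ug/mL) for 30 min.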
BAZ2B inh: qHTS Assay for Inhibitors of BAZ2B; Bromodomain adjacent to zinc finger domain protein 2B (Homo sapiens), Q9UIF8; AlphaScreen BAZ2B-H3K14Ac peptide displacement; Potency, µM (titrated, usually from 114 µM), usual class: inhibitors; hit rate 4.4% among 360,000; note: nearly all actives have a fitted effect of over 60% in size
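Protein-peptide AlphaScreen: BAZ2B 50 nM, b-H3K14Ac 50 nM, 1x PBS pH 7.4 + 0.01% Tween-20. Preincubation 30 min RT; cpd 30 min RT (top 110 uM); beads 20 min RT, light-protected.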
L3MBTL1 inh: qHTS Assay for the Inhibitors of L3MBTL1. Lethal(3)malignant brain tumor-like protein 1 (Homo sapiens), Q9Y468. AlphaScreen L3MBTL1–H3K9me1 peptide binding. hit rate 0.66% among 230,000. Potency, µM (highest dose often 57.1 µM), hits mostly inhibitors; note: nearly all actives have a fitted effect of over 60% in size
Target sequence (Q9Y468 whole entry, looked up): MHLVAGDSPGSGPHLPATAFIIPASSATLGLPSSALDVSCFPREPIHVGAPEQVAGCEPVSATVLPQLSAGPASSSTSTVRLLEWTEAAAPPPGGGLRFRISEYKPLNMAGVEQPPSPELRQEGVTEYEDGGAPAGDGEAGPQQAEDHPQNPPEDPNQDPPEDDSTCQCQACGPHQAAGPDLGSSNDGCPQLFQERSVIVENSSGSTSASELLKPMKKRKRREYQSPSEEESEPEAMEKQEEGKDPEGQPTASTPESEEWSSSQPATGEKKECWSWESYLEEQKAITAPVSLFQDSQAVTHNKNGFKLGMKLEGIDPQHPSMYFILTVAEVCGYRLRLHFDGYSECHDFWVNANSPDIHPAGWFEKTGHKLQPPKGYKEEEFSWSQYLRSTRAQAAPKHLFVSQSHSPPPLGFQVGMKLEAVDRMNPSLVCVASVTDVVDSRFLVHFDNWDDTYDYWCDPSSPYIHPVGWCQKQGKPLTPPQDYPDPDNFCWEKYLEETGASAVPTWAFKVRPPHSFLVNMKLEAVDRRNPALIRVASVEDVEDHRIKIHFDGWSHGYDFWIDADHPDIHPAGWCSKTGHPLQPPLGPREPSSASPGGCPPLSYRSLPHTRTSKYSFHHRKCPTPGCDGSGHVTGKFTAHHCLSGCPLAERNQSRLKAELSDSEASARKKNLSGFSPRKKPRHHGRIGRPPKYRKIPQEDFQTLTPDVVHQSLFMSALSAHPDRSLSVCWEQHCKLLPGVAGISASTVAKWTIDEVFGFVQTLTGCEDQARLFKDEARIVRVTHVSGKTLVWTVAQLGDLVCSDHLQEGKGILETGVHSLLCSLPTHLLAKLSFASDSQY
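AlphaScreen assay: L3MBTL1 (50 nM final) was preincubated 30 min at room temperature with biotinylated H3(1-15)K9me1 peptide (75 nM final), then 30 min with library compounds; streptavidin donor and nickel chelate acceptor beads (10 ug/mL final) added, 30 min dark.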
Numbers stand for hits; - = inactive; ? = inconclusive; . = no result given; [ ] = dose if it differs, or a comment. Calls come from the whole dose curve; as a rule, active = well fitted curve in the direction sought with a large enough effect; inconclusive = small, poorly fitted or top-dose-only effect, or another doubt; inactive = no such curve, though single readings can be large; an effect the other way counts as inactive or inconclusive.

SMILES	JMJD2A Tudor inh	Sfp inh	G9a block	HP1b chromo inh	BAZ2B inh	L3MBTL1 inh
C1=C(CCNc2nnnn2-c2ccccc2)CCCC1	50µM	-	-	-	-	-
COc1ccc(CCNC(=O)CCc2cn(Cc3ccccc3Cl)c3ccccc23)c(OC)c1	-	.	?	-	?	.
Cn1nc(C(=O)O)c(=O)n(C)c1=O	89µM	.	.	-	.	.
Cc1cc(=O)oc2cc(NC(=S)NCc3ccccn3)ccc12	-	-	39.8µM	-	?	-[11.4 µM]
COc1ccc(NCc2nc3ccccc3n2CCOc2ccc(C)cc2)cc1	11µM	-	14µM	40µM	10µM	?
CCC(=O)N1CCc2cc(S(=O)(=O)CCC(=O)Nc3cccc(C)n3)ccc21	-	-	50µM	-	-	.
CCCn1c(C)nc2c(Nc3ccccc3)nc(C)nc21	.	-	.	.	.	.
O=C(Nc1ccccc1C(=O)O)c1cccc(NC(=O)c2ccc(Br)o2)c1	-	-	18µM	-	-	-
O=C(Cc1c[nH]c2ccccc12)N1CCN(S(=O)(=O)c2ccc(Cl)cc2)CC1	-	.	14.1µM	-	-	-
COc1ccc(C2CC(=O)N3CN(C4CCCCC4)CSC3=C2C#N)cc1 (stereo not given)	7.1µM	.	1.8µM	?	.	.
COc1ccc(N(C(=O)c2ccco2)C(C(=O)NC2CCCC2)c2ccc(N(C)C)cc2)cc1 (stereo not given)	?	-	79µM	-	50µM	.
OC1(c2cccc(C(F)(F)F)c2)CCN(Cc2nnnn2CCc2ccccc2)CC1	-	-	-	-	-	-
CCN(CC)C(=O)c1cccnc1	.	-	-[12.7 µM]	.	.	.
COc1ccc(C(=O)COC(=O)C(C)N2C(=O)C3C4CCC(C4)C3C2=O)cc1 (stereo not given)	-	-	-[12.7 µM]	-	-	.
COC(=O)c1ccccc1S(=O)(=O)N1CCC(NC(=O)C(Cc2cccc(OC)c2OC)NC(C)=O)CC1 (stereo not given)	-	-	-	-	-	.
Nc1ccc2c(c1)C(=O)c1cc(Cl)c(Cl)cc1-2	-	.	.	-	.	.
COc1ccc(C(=O)OCC(=O)NC2CC2)cc1S(=O)(=O)N(C)Cc1ccccc1	-	.	50µM	-	-	-
N#CCC(=O)Nc1ccc(C(=O)NNC(=S)NC2CCCCC2)cc1	-	.	.	-	.	-
CC1CCc2sc(C(=O)N(C)CC(=O)Nc3ccc(N4CCOCC4)cc3)cc2C1 (stereo not given)	?	-	35µM	-	?	.
O=[N+]([O-])c1ccccc1NC(=S)N/N=C/c1ccc(O)c(O)c1	?	-	.	8.91µM	10µM	?
COc1cc(OC)c(C#N)c(S(=O)(=O)Cc2ccccc2)c1	-	-	-	-	-	-
Cc1cccc(C)c1NC(=S)N(CCCN1CCN(C)CC1)Cc1cccs1	-	-	-	-	-	.
COc1ccc(NS(=O)(=O)c2cc(NC(=O)c3cc(F)c(F)c(F)c3F)ccc2N2CCCC2)cc1	-	-	.	-	-	.
CN1CCc2c(sc3c2c(=O)n(-c2ccc(Cl)cc2)c2nncn32)C1	-	-	?	-	-	-
Cc1ccc(C)c(OCCC(=O)OCC(=O)N(C)c2c(N)n(Cc3ccccc3)c(=O)[nH]c2=O)c1	-	.	-	-	-	-
SMILES	JMJD2A Tudor inh	Sfp inh	G9a block	HP1b chromo inh	BAZ2B inh	L3MBTL1 inh
CCOC(=O)CCN1C(=O)[C@H]2[C@H]3[C@H](O)[C@H](O)C/C(=N/NC(=O)OCc4ccccc4)[C@@H]3CC[C@@H]2C1=O	.	-	.	.	.	.
O=C(CSCC(=O)Nc1cccc2ccccc12)Nc1cccc2ccccc12	-	-	.	-	?	.
CCOC(=O)C1=C(c2ccccc2)Nc2ncnn2C1c1ccc(OC)c(OC)c1OC (stereo not given)	-	-	-	-	-	-
C=CCOn1c(=O)c(-c2ccc(OC)cc2)[n+]([O-])c2ccccc21	-	-	-	-	-	-
COC1=CC(=O)C=C(OC)C1(O)CC(C)=O	-	.	.	-	.	.
Cc1ccc(NC(=S)NNC(=S)Nc2cccc(C(F)(F)F)c2)cc1	?	28.2µM	20µM	?	-	.
S=C(NCCCN1CCOCC1)Nc1ccc(Nc2ccccc2)cc1	-	-	45µM	-	?	-[11.4 µM]
CCOc1cccc(/C=C/c2ccc3cccc(O)c3n2)c1O	-	79µM	-	-	-	.
CCOC(=O)N1CCN(S(=O)(=O)c2ccc(C(=O)N(CCCN(C)C)c3nc4cc(OC)ccc4s3)cc2)CC1	-	.	56µM	-	-	-
COc1ccc(C(=O)N/N=C/c2ccc(OC)c(COc3ccc(F)cc3F)c2)cc1	-	-	.	-	-	.
Cc1cc(C)n(CCc2nc(-c3cccs3)cs2)n1	-	?	?	-	-	-
COc1cc(Cl)c(NC(=O)c2cc(CN3CCCC3)on2)c(OC)c1	-	.	-	-	-	.
Cc1cccc(C)c1NC(=O)CSc1nnc(-c2cnccn2)n1C	-	-	.	-	-	.
Cn1c(N)c(C(=O)Nc2c(Cl)cccc2Cl)sc1=S	-	-	50µM	-	-	-
CCC(=O)c1ccc2c(c1)N(CCCN1CCN(CCO)CC1)c1ccccc1S2	.	79µM	?	.	.	.
COc1ccc2nc(N=Nc3ccc(O)c4ccccc34)sc2c1	?	-	3.2µM	?	2.8µM	?
COc1ccc(-c2nnc3sc(CCN4C(=O)c5ccccc5C4=O)nn23)cc1	-	-	44.7µM	-	-	-
OCCN1CCN(Cc2cc(Cl)c3cccnc3c2O)CC1	13µM	-	50µM	-	7.9µM	.
CCN(C(=O)CN1C(=O)NC2(CCc3ccccc32)C1=O)C1CCCCC1 (stereo not given)	-	.	45µM	-	-	-
Cc1ccc(-c2ccc(=O)n(CC(=O)Nc3ccc(C)cc3Cl)n2)cc1	-	.	-	-	-	.
COC(=O)C1=C(C(=O)OC)[C@@H]2N(C)c3ccccc3[C@@]23C[C@@H](CO)N(C(=O)c2cc(C)oc2C)C3=N1	.	-	.	.	.	.
O=C(O)CN1C(=O)/C(=C\c2cccc(OC(=O)c3ccco3)c2)SC1=S	-	-	-	-	-	.
Cc1coc2c1C(=O)C(=O)c1c-2ccc2c(C)cccc12	35µM	-	?	?	35µM	.
COc1ccc(C(=O)Nc2ccc(NC(=O)Cc3ccccc3)cn2)cc1	-	-	11µM	-	-	.
Cc1c(Cc2ccccc2)sc(/N=C/c2ccc3ccccc3c2)c1C(N)=O	?	-	20µM	-	-	-
Cc1cc(/C([O-])=C(/C(=S)Nc2ccc(F)cc2)[n+]2ccccc2)c(C)n1Cc1ccccc1Cl	?	-	?	-	.	-
O=C1c2c(O)cc(O)cc2O[C@@]12c1c(cc(O)c3c1O[C@H](c1ccc(O)cc1)[C@@H](O)C3)O[C@@H]2c1ccc(O)cc1	-	-	50µM	-	?	-
